Results from PubChem BioAssay (EPA / NIEHS).
Inconclusive results are not listed. The source made the active and inactive calls. How the source made its calls: active means hit-call score of the fitted dose curve at least 0.9, where 1 is the maximum; inconclusive means response in the unintended direction; inactive means score below 0.9.

biological target: human RAR-related Orphan Receptor beta (RORb), RORB (gene 6096) (UniProt Q92753); experiment: ATG_RORb_TRANS: Attagene TRANS-FACTORIAL HepG2 Assay for human RAR-related Orphan Receptor beta (RORb) (AID 2283010)
Method: ATG_TRANS is a cell-based, multiplexed-readout assay that uses HepG2, a human liver cell line, with measurements taken at 24 hours after chemical dosing in a 24-well plate.ATG_RORb_TRANS is one of 30 assay component(s) measured or calculated from the ATG_TRANS assay. It is designed to make measurements of mRNA induction, a form of inducible reporter, as detected with fluorescence intensity signals by Reverse transcription polymerase chain reaction (RT-PCR) and Capillary electrophoresis technology.Data from the assay component ATG_RORb_TRANS was analyzed into 1 assay endpoint. This assay endpoint, ATG_RORb_TRANS, was analyzed in the positive analysis fitting direction relative to DMSO as the negative control and baseline of activity. Using a type of inducible reporter, measures of mRNA for gain-of-signal activity can be used to understand the reporter gene at the transcription factor-level as they relate to the gene RORB. Furthermore, this assay endpoint can be referred to as a primary readout, because this assay has produced multiple assay endpoints where this one serves a reporter gene function. To generalize the intended target to other relatable targets, this assay endpoint is annotated to the nuclear receptor intended target family, where the subfamily is orphan.
Human liver HepG2 cells are transiently transfected with multiple reporter transcription units (MRTUs) in 6-well plates using FuGene 6 reagent (Roche; 3 ml FuGene/1 mg DNA). The MRTU constructs are regulated by a cis-regulating element (promoter). […] A major difference between the CIS and TRANS system is that in CIS activities of endogenous TFs are measured, whereas the TRANS assay evaluates changes in activities of exogenous, chimeric NR-Gal4 proteins. […] At the end of 24 hour incubation, total RNA was isolated using TriZol reagent (Invitrogen). The isolated RNA is then reverse-transcribed using oligo(dT) primer and Mo-MLV reverse transcriptase (Invitrogen) with DNAse I (Ambion) treatment for 30 min. The one-tenth of the produced cDNA was amplified by PCR using Taq DNA polymerase (Invitrogen) and two reporter sequence-specific primers. The PCR products were fluorescently labeled by primer extension with 6-arboxyfluorescein (6-FAM) 5'-labeled reporter sequence-specific primer (2 min at 95 C, 20 s at 68 C and 10 min at 72 C) and these products were digested with 5U of HpaI (New England Biolabs) for 2h at 37 C. The fragments were purified using Qiaquick PCR columns (Qiagen), analyzed on an ABI 3130xL genetic analyzer (Applied Biosystems) with peak positions identified by using a set of X-rhodamine (ROX)-labeled MapMarker1000 molecular weight standards (BioVentures). The raw capillary electrophoresis data was processed using Attagraph software (Attagene).

human RAR-related Orphan Receptor beta (RORb), RORB (gene 6096), sequence (Q92753 whole entry, looked up): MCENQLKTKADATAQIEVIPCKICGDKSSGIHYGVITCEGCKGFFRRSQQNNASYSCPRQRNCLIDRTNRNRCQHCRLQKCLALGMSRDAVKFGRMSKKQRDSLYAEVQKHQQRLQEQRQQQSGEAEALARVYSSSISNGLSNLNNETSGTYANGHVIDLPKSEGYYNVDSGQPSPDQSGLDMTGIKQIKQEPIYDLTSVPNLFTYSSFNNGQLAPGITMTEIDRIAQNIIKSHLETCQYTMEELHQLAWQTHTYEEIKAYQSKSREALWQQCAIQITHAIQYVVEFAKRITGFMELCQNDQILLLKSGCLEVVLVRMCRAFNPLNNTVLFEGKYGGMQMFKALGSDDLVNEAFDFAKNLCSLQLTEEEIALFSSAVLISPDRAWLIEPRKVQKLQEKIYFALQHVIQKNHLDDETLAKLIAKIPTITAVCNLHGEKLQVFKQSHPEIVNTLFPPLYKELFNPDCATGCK

outcome, inactive:
O=C1OC2(c3cc(Br)c(O)c(Br)c3Oc3c2cc(Br)c(O)c3Br)c2c(Cl)c(Cl)c(Cl)c(Cl)c21
Cc1cccc(C)c1[N+](=O)[O-]
CC(=O)Nc1ccc(C)cc1C
COC(=O)c1ccc(C)cc1
CC(O)C(C)O (stereo not given)
COc1cc(C)cc(O)c1
O=C(O)CN(CCN(CC(=O)O)CC(=O)O)CCN(CC(=O)O)CC(=O)O
CCN(CC)CCOC(=O)c1ccc(N)cc1
CC(C)[C@@H]1CC[C@@H](C)CC1=O
Cc1ccccc1C=O
CC(=O)OCCOC(C)=O
CCCCCCCCCCCCCCCCCC(=O)OCC(CC)CCCC (stereo not given)
CCCCCCCCCCC(CO)CCCCCCCC (stereo not given)
ClCCCl
CCCCC/C=C/C=C/C=O
CCN(CC)c1ccc(C(=C2C=CC(=[N+](CC)CC)C=C2)c2ccc(S(=O)(=O)O)cc2S(=O)(=O)[O-])cc1
C=C(C)C(=O)OCCOC(=O)CC(C)=O
OCCN1CCNCC1
Cc1cccc(C)c1C
C=CC(=O)OCCOCCOCC
CCCCCCC#CC(=O)OC
CN(C)c1ccc(O)c2c1C[C@H]1C[C@H]3[C@H](N(C)C)C(=O)C(C(N)=O)=C(O)[C@@]3(O)C(=O)C1=C2O
Cc1ncc([N+](=O)[O-])n1C
CCCCCCCCCCCCN
c1ccc2[nH]ccc2c1
CN(C)CCOCCN(C)C
CCCC(=O)C(C)=O
CCCCCC(CO)CCC (stereo not given)
CCc1ccc(C=O)cc1
CC(C)=CCCC(C)CC=O (stereo not given)
CC1=CCC(O)(C(C)C)CC1 (stereo not given)
c1ccc2c(c1)c1cccc3ccc4cccc2c4c31
CCCCCCCCCCCCCCCC(=O)O
C=CC(C)(CCC=C(C)C)OC=O (stereo not given)
NCCOCCO
CCCCCC=CCC(=O)OC
CC(C)=CCO
CC(C#N)(CCC(=O)O)N=NC(C)(C#N)CCC(=O)O (stereo not given)
CCCC1CCC(=O)O1 (stereo not given)
OCc1cccnc1
